CIT2 TOR yeast = yeast TOR pathway CIT2-GFP modulation. actives 0.065% (n = 320,000). S. cerevisiae CIT2-GFP strain, flow cytometry, 3 h; 100 means same as DMSO wells. GFP response vs DMSO, % at 10 µM. AID 2029;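 active = GFP response relative to DMSO above a set limit, near the screen mean plus 3 SD, cut at about 150% in these data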;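 also: ratio of well median GFP fluorescence to mean of DMSO wells on the plate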
VLA-4 inh = inhibition in a human VLA-4 binding assay; AID 2557; actives 0.2% (n = 330,000); VLA-4 expressing cells, ligand binding flow cytometry; inhibition, % (about 7 µM as worked out from the volumes in the protocol); P13612; in the data active = inhibition above about 50%
Target sequence (P13612 whole entry, looked up): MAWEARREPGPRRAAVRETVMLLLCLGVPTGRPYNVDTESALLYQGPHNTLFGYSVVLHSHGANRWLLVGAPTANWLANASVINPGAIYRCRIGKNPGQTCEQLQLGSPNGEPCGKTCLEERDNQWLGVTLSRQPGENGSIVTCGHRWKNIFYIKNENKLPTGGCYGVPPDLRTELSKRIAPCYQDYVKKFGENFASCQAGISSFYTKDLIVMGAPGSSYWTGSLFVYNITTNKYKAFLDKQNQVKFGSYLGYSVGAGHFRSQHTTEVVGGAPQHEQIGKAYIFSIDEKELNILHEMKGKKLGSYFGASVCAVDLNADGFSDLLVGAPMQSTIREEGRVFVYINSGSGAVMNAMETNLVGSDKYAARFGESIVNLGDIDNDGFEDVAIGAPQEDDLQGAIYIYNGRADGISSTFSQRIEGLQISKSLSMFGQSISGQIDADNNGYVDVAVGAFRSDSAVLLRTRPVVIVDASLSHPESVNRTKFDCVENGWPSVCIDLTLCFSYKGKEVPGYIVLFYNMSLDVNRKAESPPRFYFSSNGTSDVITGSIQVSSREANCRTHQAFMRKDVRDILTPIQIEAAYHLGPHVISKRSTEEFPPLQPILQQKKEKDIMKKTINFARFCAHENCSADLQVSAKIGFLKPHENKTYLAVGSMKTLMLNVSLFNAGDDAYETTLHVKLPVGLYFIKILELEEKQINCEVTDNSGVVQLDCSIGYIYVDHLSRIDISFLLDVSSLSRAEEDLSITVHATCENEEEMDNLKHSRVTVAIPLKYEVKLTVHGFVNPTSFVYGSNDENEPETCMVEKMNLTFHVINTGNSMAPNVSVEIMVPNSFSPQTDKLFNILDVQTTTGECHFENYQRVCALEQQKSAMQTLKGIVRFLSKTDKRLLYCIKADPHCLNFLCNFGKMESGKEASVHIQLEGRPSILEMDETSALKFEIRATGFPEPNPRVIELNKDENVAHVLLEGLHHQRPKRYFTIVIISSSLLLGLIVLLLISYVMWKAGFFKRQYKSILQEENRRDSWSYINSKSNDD
RPL19A-GFP yeast = yeast TOR pathway RPL19A-GFP modulation | S. cerevisiae RPL19A-GFP strain, flow cytometry, 3 h; active compounds read low | percent response vs DMSO, % at 10 µM | actives 0.3% (n = 330,000) | AID 2025;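 active = percent response vs DMSO below 50%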;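 also: median channel GFP fluorescence of the barcoded RPL19A-GFP strain; lower means less RPL19A-GFP as with rapamycin TOR inhibition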
AGP1-GFP MLPCN = yeast TOR pathway AGP1-GFP modulation | AID 2066 | GFP response vs DMSO, % at 10 µM | actives 0.02% (n = 320,000) | S. cerevisiae AGP1-GFP multiplex flow cytometry, 3 h; GFP as percent of DMSO wells;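 active = GFP response relative to DMSO above a set limit, near screen average plus 3 SD, cut at about 150% in these data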;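 also: median GFP channel fluorescence of the gated AGP1 strain per well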
MEP2 TOR yeast = alters MEP2-GFP fluorescence in TOR pathway yeast screen | actives 0.51% (n = 330,000) | S. cerevisiae MEP2-GFP strain, flow cytometry GFP, 3 h; 100% = DMSO control level | GFP response vs DMSO, % at 10 µM;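 active = GFP response versus DMSO above a set limit, roughly screen mean plus 3 SD, cut at about 180% in these data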;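 also: median GFP fluorescence of the barcode-gated MEP2-GFP cells per well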
LAP4 TOR yeast = yeast TOR pathway LAP4-GFP modulation; AID 2023; GFP response vs DMSO, % at 10 µM; actives 0.34% (n = 320,000); S. cerevisiae LAP4-GFP multiplex, flow cytometry GFP, 3 h; median GFP as percent of DMSO wells;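 active = GFP response vs DMSO above a set limit, about the screen mean plus 3 SD, cut at about 150% in these data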
VLA-4 mod pick = human VLA-4 allosteric modulation in cherry picked compounds; shares compounds with VLA-4 inh; U937 cells, HUTS-21 LIBS mAb binding, flow cytometry; LDV ligand present at threefold Kd; inhibition, % at 6.7 µM; actives 2% (n = 1,300); AID 2813; in the data active = inhibition above about 40%
A number is an active result. Compounds with a hit are over-represented: about 1.1% of the library has one in this group of screens.

How did CCOC(=O)C(C)CC(C)C(=O)N1CCOCCOCCN(C(=O)C(C)CC(C)C(=O)OCC)CCOCC1 (stereo not drawn) do in these assays?
CIT2 TOR yeast: inactive; VLA-4 inh: inactive; RPL19A-GFP yeast: inactive; AGP1-GFP MLPCN: inactive; MEP2 TOR yeast: inactive; LAP4 TOR yeast: inactive

Results for Cc1cc(Nc2cccc(F)c2)nc(NCc2ccccc2)n1 ?
CIT2 TOR yeast: inactive; VLA-4 inh: inactive; RPL19A-GFP yeast: inactive; AGP1-GFP MLPCN: inactive; MEP2 TOR yeast: inactive; LAP4 TOR yeast: inactive

How did COc1ccc(-c2sc3cc(OC)ccc3c2-c2ccc(OCCN3CCOCC3)cc2)cc1 do in these assays?
VLA-4 mod pick: inactive

How did O=C(Nc1ccccc1OC(F)F)c1ccc(S(=O)(=O)N2CCCC2)cc1 do in these assays?
CIT2 TOR yeast: inactive; VLA-4 inh: inactive; RPL19A-GFP yeast: inactive; AGP1-GFP MLPCN: inactive; MEP2 TOR yeast: inactive; LAP4 TOR yeast: inactive

What do the screens show for `O=C1c2ccsc2SCCN1Cc1ccc(F)cc1`?
CIT2 TOR yeast: inactive; VLA-4 inh: inactive; RPL19A-GFP yeast: inactive; AGP1-GFP MLPCN: inactive; MEP2 TOR yeast: inactive; LAP4 TOR yeast: inactive

What do the screens show for `O=C(Oc1ccccc1N1C(=O)C2CCCCC2C1=O)c1ccccc1` (stereo not drawn)?
CIT2 TOR yeast: inactive; VLA-4 inh: inactive; RPL19A-GFP yeast: inactive; AGP1-GFP MLPCN: inactive; MEP2 TOR yeast: inactive; LAP4 TOR yeast: inactive

What do the screens show for `CCn1cc(C(=O)N[C@@H](CCSC)C(=O)NCCCO)c(=O)c2cc3c(cc21)OCO3`?
CIT2 TOR yeast: inactive; VLA-4 inh: inactive; RPL19A-GFP yeast: inactive; AGP1-GFP MLPCN: inactive; MEP2 TOR yeast: inactive; LAP4 TOR yeast: inactive; VLA-4 mod pick: inactive

How did C/C(=N\NC(=O)c1ccc(O)cc1)c1ccc(NC(=O)Cc2ccccc2)cc1 do in these assays?
CIT2 TOR yeast: inactive; VLA-4 inh: inactive; RPL19A-GFP yeast: inactive; AGP1-GFP MLPCN: inactive; MEP2 TOR yeast: inactive; LAP4 TOR yeast: inactive

What do the screens show for `COc1cc(CNCCO)ccc1OCCc1ccccc1`?
CIT2 TOR yeast: inactive; VLA-4 inh: inactive; RPL19A-GFP yeast: inactive; AGP1-GFP MLPCN: inactive; MEP2 TOR yeast: inactive; LAP4 TOR yeast: inactive

How did CCOc1ccc(N(Cc2ccc(OC)c(OC)c2)C(=O)c2ccco2)cc1 do in these assays?
CIT2 TOR yeast: inactive; VLA-4 inh: 68; RPL19A-GFP yeast: inactive; AGP1-GFP MLPCN: inactive; MEP2 TOR yeast: inactive; LAP4 TOR yeast: inactive; VLA-4 mod pick: inactive

How did CCCC[C@@H]1CNC(=O)C(=O)N1CCCc1cc(OC)c(OC)c(OC)c1 do in these assays?
CIT2 TOR yeast: inactive; VLA-4 inh: 58; RPL19A-GFP yeast: inactive; AGP1-GFP MLPCN: inactive; MEP2 TOR yeast: inactive; LAP4 TOR yeast: inactive; VLA-4 mod pick: inactive

How did COc1cccc(C2CC(=O)Nc3cc(OC)c(OC)cc32)c1 (stereo not drawn) do in these assays?
CIT2 TOR yeast: inactive; VLA-4 inh: inactive; RPL19A-GFP yeast: inactive; AGP1-GFP MLPCN: inactive; MEP2 TOR yeast: inactive; LAP4 TOR yeast: inactive; VLA-4 mod pick: inactive

Results for CCc1ccc(NC(=O)C2CCCN2S(=O)(=O)c2ccc3c(c2)C(C)(C)C(=O)N3C)cc1 (stereo not drawn) ?
CIT2 TOR yeast: inactive; VLA-4 inh: inactive; RPL19A-GFP yeast: inactive; AGP1-GFP MLPCN: inactive; MEP2 TOR yeast: inactive; LAP4 TOR yeast: inactive

What do the screens show for `c1ccc(-c2nc(C3CCCCC3)c3ccccc3n2)cc1`?
CIT2 TOR yeast: inactive; VLA-4 inh: inactive; RPL19A-GFP yeast: inactive; AGP1-GFP MLPCN: inactive; MEP2 TOR yeast: inactive; LAP4 TOR yeast: inactive

How did CCCCCCCCNC(=O)/C(C#N)=C/c1ccc(SC)cc1 do in these assays?
CIT2 TOR yeast: inactive; VLA-4 inh: inactive; RPL19A-GFP yeast: inactive; AGP1-GFP MLPCN: inactive; MEP2 TOR yeast: inactive; LAP4 TOR yeast: inactive; VLA-4 mod pick: inactive

How did CC(Sc1nnc(-c2ccncc2)n1C)C(=O)Nc1ccc(N2CCOCC2)cc1 (stereo not drawn) do in these assays?
CIT2 TOR yeast: inactive; VLA-4 inh: inactive; RPL19A-GFP yeast: inactive; AGP1-GFP MLPCN: inactive; MEP2 TOR yeast: inactive; LAP4 TOR yeast: inactive

How did Cc1cccc(N2CCN(C(=O)c3ccc(Cl)c(NC4=NC5CS(=O)(=O)CC5S4)c3)CC2C)c1 (stereo not drawn) do in these assays?
CIT2 TOR yeast: inactive; VLA-4 inh: inactive; RPL19A-GFP yeast: inactive; AGP1-GFP MLPCN: inactive; MEP2 TOR yeast: inactive; LAP4 TOR yeast: inactive; VLA-4 mod pick: inactive

What do the screens show for `COc1cc(CCCN2C(=O)C(=O)NC[C@H]2Cc2cccc3ccccc23)cc(OC)c1OC`?
CIT2 TOR yeast: inactive; VLA-4 inh: inactive; RPL19A-GFP yeast: inactive; AGP1-GFP MLPCN: inactive; MEP2 TOR yeast: inactive; LAP4 TOR yeast: inactive

Results for O=C(CN1CCN(C(=O)C2CCCO2)CC1)Nc1ccc(F)cc1 (stereo not drawn) ?
CIT2 TOR yeast: inactive; VLA-4 inh: inactive; RPL19A-GFP yeast: inactive; AGP1-GFP MLPCN: inactive; MEP2 TOR yeast: inactive; LAP4 TOR yeast: inactive

Results for CCC(=NNC(=O)c1cccc(S(=O)(=O)N2CCOCC2)c1)c1ccccc1 ?
CIT2 TOR yeast: inactive; VLA-4 inh: 49.7; RPL19A-GFP yeast: inactive; AGP1-GFP MLPCN: inactive; MEP2 TOR yeast: inactive; LAP4 TOR yeast: inactive; VLA-4 mod pick: inactive

Results for CCn1c(SCC(=O)OC)nnc1-c1ccncc1 ?
CIT2 TOR yeast: inactive; VLA-4 inh: inactive; RPL19A-GFP yeast: inactive; AGP1-GFP MLPCN: inactive; MEP2 TOR yeast: inactive; LAP4 TOR yeast: inactive

How did O=C(Nc1ccnn1C1CCN(CCCc2ccccc2)CC1)c1ccccc1Cl do in these assays?
CIT2 TOR yeast: inactive; VLA-4 inh: inactive; RPL19A-GFP yeast: inactive; AGP1-GFP MLPCN: inactive; MEP2 TOR yeast: inactive; LAP4 TOR yeast: inactive

What do the screens show for `CCOC(=O)c1c(C)[nH]c(C(=O)COC(=O)c2ccco2)c1C`?
CIT2 TOR yeast: inactive; VLA-4 inh: inactive; RPL19A-GFP yeast: inactive; AGP1-GFP MLPCN: inactive; MEP2 TOR yeast: inactive; LAP4 TOR yeast: inactive; VLA-4 mod pick: inactive

Results for CC(=O)Nc1ccc(NC(=O)Cn2nc(C(=O)Nc3ccc(C)cc3)ccc2=O)cc1 ?
CIT2 TOR yeast: inactive; VLA-4 inh: inactive; RPL19A-GFP yeast: inactive; AGP1-GFP MLPCN: inactive; MEP2 TOR yeast: inactive; LAP4 TOR yeast: inactive

How did Nc1[nH]nc2nc3ccccc3cc12 do in these assays?
CIT2 TOR yeast: inactive; VLA-4 inh: inactive; RPL19A-GFP yeast: inactive; AGP1-GFP MLPCN: inactive; MEP2 TOR yeast: inactive; LAP4 TOR yeast: inactive

What do the screens show for `CC(C)(O)CC[C@@H](O)[C@](C)(O)C1CC[C@@]2(O)C3=CC(=O)[C@]4(O)C[C@@H](O)[C@@H](O)C[C@]4(C)C3CC[C@]12C` (stereo partly drawn)?
CIT2 TOR yeast: inactive; VLA-4 inh: inactive; RPL19A-GFP yeast: inactive; AGP1-GFP MLPCN: inactive; MEP2 TOR yeast: inactive; LAP4 TOR yeast: inactive

What do the screens show for `NS(=O)(=O)c1cccc(NC(=O)CCN2C(=O)C3CCCCC3C2=O)c1` (stereo not drawn)?
CIT2 TOR yeast: inactive; VLA-4 inh: 53.2; RPL19A-GFP yeast: inactive; AGP1-GFP MLPCN: inactive; MEP2 TOR yeast: inactive; LAP4 TOR yeast: inactive; VLA-4 mod pick: inactive

From PubChem
